Data published in the supplement of paper PMC11732987, “Enantioselective OTUD7B fragment discovery through chemoproteomics screening and high-throughput optimisation” (Communications Chemistry, 2025).

What was measured:
Assay in all cases: log2 ratio of Biotin-Ahx-Ub-VS probe labelling (fragment/DMSO); higher = less target engagement (more negative = stronger competition), active = hit call of the paper (q ≤ 0.05, log2 ratio ≤ -1)
Settings in all cases: compound concentration: 200 uM; treatment time: 3 h
USP16 = USP16 (UniProt Q9Y5T5)
Sequence of USP16 (Q9Y5T5 whole entry, looked up, the tested form may be a part): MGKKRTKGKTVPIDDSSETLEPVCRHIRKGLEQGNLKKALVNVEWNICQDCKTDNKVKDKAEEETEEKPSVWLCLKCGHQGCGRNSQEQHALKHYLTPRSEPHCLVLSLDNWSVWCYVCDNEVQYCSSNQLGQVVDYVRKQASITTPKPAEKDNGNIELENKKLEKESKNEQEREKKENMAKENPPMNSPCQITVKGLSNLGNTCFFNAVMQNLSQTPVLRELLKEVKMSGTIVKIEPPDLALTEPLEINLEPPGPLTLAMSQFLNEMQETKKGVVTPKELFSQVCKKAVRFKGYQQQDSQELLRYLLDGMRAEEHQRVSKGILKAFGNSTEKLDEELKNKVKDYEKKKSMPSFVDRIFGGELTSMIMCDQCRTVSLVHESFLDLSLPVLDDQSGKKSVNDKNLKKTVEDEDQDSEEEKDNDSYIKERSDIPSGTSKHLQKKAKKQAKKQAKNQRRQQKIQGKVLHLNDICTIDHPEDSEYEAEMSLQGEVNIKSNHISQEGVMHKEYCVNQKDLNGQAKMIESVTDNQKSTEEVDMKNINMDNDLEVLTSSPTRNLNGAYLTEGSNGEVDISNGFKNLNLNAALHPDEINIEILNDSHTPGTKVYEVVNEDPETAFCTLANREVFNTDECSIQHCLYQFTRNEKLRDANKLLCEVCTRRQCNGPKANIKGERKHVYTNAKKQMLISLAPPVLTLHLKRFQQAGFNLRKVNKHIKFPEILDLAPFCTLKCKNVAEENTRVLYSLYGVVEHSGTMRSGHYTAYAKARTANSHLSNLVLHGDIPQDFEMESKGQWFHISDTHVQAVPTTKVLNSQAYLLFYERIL
Procedure, shortened: (§1)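 Labelling with Biotin-Ahx-Ub-VS (0.5 µM final, 1 h) followed a 3 h triplicate treatment of HEK293T lysate (495 µg per sample, Tris/CHAPS/IGEPAL buffer with protease inhibitors) with fragment at 200 µM or vehicle. Labelled DUBs were NeutrAvidin-enriched, digested with LysC and trypsin, and run by diaPASEF LC-MS/MS. The values, average log2 fragment/vehicle ratios by unpaired t-test, come from global-median-normalised Spectronaut label-free quantities. Proteins with ≥2 unique peptides were used.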

USP19 = target: T1, USP19 (UniProt O94966)
T1 sequence (whole entry): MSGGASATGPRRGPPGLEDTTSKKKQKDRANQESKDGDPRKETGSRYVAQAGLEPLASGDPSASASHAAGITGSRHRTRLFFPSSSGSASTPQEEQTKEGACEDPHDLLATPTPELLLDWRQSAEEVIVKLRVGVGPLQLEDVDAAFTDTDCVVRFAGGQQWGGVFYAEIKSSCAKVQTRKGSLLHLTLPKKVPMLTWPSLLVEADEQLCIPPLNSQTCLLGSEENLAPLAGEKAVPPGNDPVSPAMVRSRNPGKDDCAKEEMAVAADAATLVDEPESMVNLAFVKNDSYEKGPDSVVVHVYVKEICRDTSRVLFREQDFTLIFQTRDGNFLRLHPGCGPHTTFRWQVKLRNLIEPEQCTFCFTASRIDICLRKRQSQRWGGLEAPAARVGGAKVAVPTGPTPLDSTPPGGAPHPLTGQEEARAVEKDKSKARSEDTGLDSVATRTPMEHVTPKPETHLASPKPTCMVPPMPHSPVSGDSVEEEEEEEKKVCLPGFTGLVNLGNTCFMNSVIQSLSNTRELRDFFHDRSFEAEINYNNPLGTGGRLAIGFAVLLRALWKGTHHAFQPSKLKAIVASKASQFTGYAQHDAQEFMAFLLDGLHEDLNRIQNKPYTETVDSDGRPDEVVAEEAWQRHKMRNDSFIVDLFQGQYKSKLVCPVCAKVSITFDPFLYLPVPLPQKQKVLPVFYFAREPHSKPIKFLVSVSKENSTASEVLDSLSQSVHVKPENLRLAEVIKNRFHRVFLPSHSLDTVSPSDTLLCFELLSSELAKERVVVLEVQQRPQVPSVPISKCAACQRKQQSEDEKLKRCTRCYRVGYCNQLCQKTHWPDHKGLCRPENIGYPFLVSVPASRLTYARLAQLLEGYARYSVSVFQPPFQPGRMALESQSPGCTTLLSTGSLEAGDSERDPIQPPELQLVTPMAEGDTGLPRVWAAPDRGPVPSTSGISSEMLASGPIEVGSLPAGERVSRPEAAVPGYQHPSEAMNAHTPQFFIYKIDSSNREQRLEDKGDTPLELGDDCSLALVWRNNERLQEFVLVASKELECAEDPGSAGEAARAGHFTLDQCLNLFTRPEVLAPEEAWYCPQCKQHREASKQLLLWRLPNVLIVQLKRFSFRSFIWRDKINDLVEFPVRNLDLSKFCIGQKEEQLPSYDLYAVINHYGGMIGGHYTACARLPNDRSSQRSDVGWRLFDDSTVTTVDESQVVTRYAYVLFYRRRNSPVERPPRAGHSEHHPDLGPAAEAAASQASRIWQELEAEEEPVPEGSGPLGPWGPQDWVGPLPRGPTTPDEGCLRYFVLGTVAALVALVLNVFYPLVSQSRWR
Procedure, shortened: as §1

USP24 = USP24 (UniProt Q9UPU5)
Sequence of USP24 (Q9UPU5 whole entry): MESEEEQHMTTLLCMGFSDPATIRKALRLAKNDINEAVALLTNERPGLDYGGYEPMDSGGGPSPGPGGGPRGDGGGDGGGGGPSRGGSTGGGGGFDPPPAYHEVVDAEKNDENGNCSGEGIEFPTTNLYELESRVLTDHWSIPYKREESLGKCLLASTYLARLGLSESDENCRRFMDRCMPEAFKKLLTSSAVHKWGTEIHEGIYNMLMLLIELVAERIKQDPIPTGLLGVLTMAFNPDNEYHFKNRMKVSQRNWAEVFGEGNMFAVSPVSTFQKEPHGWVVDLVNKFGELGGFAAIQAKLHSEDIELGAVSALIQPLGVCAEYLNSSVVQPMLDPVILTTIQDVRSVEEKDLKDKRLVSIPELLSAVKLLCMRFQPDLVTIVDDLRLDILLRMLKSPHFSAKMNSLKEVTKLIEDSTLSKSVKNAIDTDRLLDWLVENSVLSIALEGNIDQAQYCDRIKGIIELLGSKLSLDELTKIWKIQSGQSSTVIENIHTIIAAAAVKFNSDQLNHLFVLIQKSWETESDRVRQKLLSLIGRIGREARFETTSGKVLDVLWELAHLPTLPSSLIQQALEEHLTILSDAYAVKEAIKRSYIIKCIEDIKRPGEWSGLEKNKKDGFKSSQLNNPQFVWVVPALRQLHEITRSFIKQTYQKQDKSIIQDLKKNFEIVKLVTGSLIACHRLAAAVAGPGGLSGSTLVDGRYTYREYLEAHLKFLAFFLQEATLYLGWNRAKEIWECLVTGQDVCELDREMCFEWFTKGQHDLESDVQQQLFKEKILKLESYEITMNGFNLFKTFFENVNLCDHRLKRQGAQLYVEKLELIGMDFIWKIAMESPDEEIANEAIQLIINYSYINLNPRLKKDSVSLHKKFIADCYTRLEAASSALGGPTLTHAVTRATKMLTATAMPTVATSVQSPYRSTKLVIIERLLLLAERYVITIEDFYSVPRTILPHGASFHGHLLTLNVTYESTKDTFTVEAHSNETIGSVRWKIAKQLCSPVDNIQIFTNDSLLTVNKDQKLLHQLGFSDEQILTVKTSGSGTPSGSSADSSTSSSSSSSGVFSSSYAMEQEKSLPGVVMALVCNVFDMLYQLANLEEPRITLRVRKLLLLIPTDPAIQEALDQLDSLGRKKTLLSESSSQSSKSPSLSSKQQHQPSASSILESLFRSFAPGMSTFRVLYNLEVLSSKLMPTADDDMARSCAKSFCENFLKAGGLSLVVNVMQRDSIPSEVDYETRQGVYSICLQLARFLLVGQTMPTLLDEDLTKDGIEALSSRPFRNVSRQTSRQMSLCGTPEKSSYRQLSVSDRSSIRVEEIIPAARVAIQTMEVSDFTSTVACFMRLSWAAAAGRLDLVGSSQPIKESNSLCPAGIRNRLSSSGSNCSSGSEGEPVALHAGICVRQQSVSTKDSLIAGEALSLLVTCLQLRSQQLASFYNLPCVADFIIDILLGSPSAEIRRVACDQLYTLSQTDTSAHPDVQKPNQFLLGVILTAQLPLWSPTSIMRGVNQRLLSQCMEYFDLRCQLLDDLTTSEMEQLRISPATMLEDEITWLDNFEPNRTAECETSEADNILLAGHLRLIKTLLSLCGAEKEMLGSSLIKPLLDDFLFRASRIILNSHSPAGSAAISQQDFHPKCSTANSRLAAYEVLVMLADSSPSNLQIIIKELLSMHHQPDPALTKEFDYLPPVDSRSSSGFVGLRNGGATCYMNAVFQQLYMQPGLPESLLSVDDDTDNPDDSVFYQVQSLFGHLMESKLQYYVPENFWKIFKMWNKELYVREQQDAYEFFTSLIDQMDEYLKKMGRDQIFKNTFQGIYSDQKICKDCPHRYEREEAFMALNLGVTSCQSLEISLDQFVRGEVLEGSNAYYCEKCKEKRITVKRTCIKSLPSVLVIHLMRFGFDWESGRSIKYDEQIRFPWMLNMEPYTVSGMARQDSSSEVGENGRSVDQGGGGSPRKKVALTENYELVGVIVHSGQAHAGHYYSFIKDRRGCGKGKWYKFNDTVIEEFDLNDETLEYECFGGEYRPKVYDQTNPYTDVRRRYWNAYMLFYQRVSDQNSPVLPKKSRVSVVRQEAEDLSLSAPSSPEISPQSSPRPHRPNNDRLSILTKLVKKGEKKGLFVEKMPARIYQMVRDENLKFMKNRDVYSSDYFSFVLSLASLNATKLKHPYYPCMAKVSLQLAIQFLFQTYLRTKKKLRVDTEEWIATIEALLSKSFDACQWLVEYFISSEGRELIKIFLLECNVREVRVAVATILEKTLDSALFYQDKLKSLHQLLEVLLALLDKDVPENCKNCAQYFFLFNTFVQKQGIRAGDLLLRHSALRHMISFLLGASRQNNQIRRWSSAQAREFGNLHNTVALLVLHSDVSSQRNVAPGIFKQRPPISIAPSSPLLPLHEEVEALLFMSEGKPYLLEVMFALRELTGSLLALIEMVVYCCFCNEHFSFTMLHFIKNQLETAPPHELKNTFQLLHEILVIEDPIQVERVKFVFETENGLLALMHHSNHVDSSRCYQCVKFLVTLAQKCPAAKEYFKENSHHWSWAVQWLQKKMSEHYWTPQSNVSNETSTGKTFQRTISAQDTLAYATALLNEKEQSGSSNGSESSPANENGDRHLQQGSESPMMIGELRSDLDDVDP
Procedure, shortened: as §1

USP25 = target: T2, USP25 (UniProt Q9UHP3)
T2 sequence (whole entry): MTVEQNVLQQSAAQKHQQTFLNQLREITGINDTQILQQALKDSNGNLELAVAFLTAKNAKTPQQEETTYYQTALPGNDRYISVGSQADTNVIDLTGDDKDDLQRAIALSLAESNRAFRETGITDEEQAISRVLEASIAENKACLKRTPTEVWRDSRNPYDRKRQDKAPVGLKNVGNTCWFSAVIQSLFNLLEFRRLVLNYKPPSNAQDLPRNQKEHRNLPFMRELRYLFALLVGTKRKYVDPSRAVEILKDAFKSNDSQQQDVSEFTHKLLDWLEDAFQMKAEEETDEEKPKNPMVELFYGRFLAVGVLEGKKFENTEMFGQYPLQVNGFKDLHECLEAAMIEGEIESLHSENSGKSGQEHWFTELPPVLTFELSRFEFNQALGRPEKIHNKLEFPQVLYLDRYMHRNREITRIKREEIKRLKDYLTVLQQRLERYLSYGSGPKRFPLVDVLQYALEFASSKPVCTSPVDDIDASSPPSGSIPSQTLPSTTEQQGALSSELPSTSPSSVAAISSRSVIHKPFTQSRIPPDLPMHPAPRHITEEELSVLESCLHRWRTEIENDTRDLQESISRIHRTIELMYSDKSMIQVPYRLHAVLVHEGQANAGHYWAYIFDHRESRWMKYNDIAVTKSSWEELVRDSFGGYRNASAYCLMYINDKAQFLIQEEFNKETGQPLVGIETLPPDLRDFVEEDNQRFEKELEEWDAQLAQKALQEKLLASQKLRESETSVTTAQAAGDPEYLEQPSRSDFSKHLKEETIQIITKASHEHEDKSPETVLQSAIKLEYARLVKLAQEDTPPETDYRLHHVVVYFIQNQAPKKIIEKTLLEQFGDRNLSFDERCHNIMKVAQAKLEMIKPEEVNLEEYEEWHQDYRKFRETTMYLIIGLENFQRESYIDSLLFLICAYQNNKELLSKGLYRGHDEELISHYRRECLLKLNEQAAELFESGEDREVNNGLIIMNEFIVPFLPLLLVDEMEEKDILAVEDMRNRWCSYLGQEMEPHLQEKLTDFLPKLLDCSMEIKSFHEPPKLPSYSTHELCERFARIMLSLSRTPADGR
Procedure, shortened: as §1

USP28 = target: T3, USP28 (UniProt Q96RU2)
T3 sequence (whole entry): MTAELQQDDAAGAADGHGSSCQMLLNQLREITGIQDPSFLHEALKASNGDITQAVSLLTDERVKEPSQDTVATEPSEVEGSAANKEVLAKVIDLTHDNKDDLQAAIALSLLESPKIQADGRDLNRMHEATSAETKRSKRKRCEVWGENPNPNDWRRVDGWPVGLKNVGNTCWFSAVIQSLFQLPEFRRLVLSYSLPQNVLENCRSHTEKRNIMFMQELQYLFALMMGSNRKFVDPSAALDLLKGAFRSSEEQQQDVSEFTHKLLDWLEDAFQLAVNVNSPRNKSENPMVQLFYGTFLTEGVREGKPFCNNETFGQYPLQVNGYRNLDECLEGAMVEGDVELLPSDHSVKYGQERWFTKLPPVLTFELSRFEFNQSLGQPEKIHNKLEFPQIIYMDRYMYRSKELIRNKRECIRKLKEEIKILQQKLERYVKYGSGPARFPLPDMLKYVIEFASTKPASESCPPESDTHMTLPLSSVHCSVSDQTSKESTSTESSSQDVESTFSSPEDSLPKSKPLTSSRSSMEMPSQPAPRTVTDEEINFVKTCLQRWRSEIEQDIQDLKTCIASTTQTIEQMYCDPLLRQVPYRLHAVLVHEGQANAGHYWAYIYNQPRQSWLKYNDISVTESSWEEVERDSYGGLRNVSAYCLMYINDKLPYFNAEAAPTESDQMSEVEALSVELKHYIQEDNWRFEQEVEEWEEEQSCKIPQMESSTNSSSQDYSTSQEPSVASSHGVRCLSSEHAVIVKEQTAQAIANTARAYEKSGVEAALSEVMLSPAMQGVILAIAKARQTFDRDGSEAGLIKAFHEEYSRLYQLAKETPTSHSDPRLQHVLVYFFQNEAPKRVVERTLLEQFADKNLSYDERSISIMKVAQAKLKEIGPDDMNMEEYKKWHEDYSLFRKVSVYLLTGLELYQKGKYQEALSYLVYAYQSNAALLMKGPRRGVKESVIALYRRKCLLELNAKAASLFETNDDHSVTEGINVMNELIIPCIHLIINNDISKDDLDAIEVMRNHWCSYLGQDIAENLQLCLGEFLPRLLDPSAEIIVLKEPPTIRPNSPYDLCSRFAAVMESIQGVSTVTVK
Procedure, shortened: as §1

Measured: log2 ratio of Biotin-Ahx-Ub-VS probe labelling

Cc1ccn2cc(CNC(=O)CCl)nc2c1.Cl
inactive: USP16 0.0424 | USP19 -0.148 | USP24 -0.106 | USP25 -0.398 | USP28 -0.272
